{
  "source": "PubChem BioAssay (NCATS)",
  "key": {"[1]": {"biological_target": "Glutathione peroxidase 1 (Homo sapiens) (UniProt P07203)", "sequence (P07203 whole entry, looked up)": "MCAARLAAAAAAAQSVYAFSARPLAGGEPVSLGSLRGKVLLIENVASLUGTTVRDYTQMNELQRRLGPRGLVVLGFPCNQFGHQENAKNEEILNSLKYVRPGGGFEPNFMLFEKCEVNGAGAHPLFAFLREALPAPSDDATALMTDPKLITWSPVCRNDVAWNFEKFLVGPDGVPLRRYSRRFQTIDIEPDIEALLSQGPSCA", "experiment": "Primary qHTS Assay for Inhibitors of Recombinant Selenoprotein Glutathione Peroxidase 1 (GPX1) (AID 1845191); further: nearly all actives have a fitted effect of over 65% in size", "how_it_was_run": "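GR-coupled assay: compounds preincubated 30 min at room temperature with GPX1, then reaction started with CHP; final 10 nM GPX1, 1 mM GSH, 0.5 mM CHP, 0.5 mM NADPH, 100 nM GR, 0.01% BSA, pH 7.5 Tris buffer. NADPH fluorescence (340/450 nm) read at 0 and 15 min.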"}, "[2]": {"biological_target": "Phospholipid hydroperoxide glutathione peroxidase GPX4 (Homo sapiens) (UniProt P36969)", "sequence (P36969 whole entry, looked up)": "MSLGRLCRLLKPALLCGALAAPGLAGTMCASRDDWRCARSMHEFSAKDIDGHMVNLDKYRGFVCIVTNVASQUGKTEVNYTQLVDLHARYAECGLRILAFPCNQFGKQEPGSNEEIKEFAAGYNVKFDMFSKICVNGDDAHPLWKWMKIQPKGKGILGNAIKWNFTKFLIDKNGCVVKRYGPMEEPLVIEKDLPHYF", "experiment": "Primary qHTS Assay for Inhibitors of Recombinant Selenoprotein Glutathione Peroxidase 4 (GPX4) (AID 1845192); further: nearly all actives have a fitted effect of over 65% in size", "how_it_was_run": "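GR-coupled assay: recombinant GPX4 preincubated 30 min with compound at room temperature; final 200 nM GPX4, 1 mM GSH, 0.5 mM cumene hydroperoxide, 0.5 mM NADPH, 100 nM GR, 0.01% BSA, pH 7.5 Tris. NADPH fluorescence (340/450 nm) read at 0 and 15 min.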"}, "[3]": {"experiment": "Quantitative High-Throughput drug screen in 47 multiple myeloma cell lines against the NCATS MIPE library collection: FR4_PLB cell viability assay (AID 1918924; further: nearly all actives have a fitted effect of over 35% in size)", "how_it_was_run": "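Inhibition of cell viability is measured here. Each line was plated at 500 cells per well, treated with MIPE 4.0 drugs, kept 48 hours at 37C, then assayed for ATP content by CellTiter-Glo luminescence.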"}, "[4]": {"experiment": "Quantitative High-Throughput drug screen in 47 multiple myeloma cell lines against the NCATS MIPE library collection: Delta47_JCRB cell viability assay (AID 1918925; further: nearly all actives have a fitted effect of over 45% in size; further: potency means the concentration at half of the fitted maximal effect)", "how_it_was_run": "(§1)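 Viability readout: CellTiter-Glo luminescence following 5 min room-temperature incubation with reagent. Prior exposure: 48 h, 37C, humidified 5% CO2, 500 cells per well.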"}, "[5]": {"experiment": "Quantitative High-Throughput drug screen in 47 multiple myeloma cell lines against the NCATS MIPE library collection: AMO1_DSMZ cell viability assay (AID 1918927)", "how_it_was_run": "as §1"}, "[6]": {"experiment": "Quantitative High-Throughput drug screen in 47 multiple myeloma cell lines against the NCATS MIPE library collection: EJM_DSMZ cell viability assay (AID 1918926)", "how_it_was_run": "as §1"}},
  "note": "Results filed as inconclusive are left out. A call without a number means that no potency is given here. Active and inactive are the calls of the source. The call rests on the fitted dose curve; in most records, active means well fitted curve in the direction sought with a large enough effect; inconclusive means small, poorly fitted or top-dose-only effect, or another doubt; inactive means no such curve, though single readings can be large; an effect the other way counts as inactive or inconclusive. Wherever potency is given: potency means the concentration at half of the fitted maximal effect.",
  "data": [
    {"molecule": "O=C(O)c1cn(-c2ccc(F)cc2)c2cc(N3CCNCC3)c(F)cc2c1=O", "values": [
      {"measurement": "Potency", "setting": "[1]", "value": "inactive"},
      {"measurement": "Potency", "setting": "[2]", "value": "inactive"},
      {"measurement": "Potency", "setting": "[3]", "value": "inactive"},
      {"measurement": "Potency", "setting": "[4]", "value": "inactive"},
      {"measurement": "Potency", "setting": "[5]", "value": "inactive"}
    ]},
    {"molecule": "Nc1ncn([C@H]2C[C@H](O)[C@@H](CO)O2)c(=O)n1", "values": [
      {"measurement": "Potency", "setting": "[1]", "value": "inactive"},
      {"measurement": "Potency", "setting": "[2]", "value": "inactive"},
      {"measurement": "Potency", "setting": "[3]", "value": "inactive"},
      {"measurement": "Potency", "setting": "[6]", "value": "inactive"}
    ]},
    {"molecule": "Nc1cc(C(Cl)=C(Cl)Cl)c(S(N)(=O)=O)cc1S(N)(=O)=O", "values": [
      {"measurement": "Potency", "setting": "[1]", "value": "inactive"},
      {"measurement": "Potency", "setting": "[2]", "value": "inactive"},
      {"measurement": "Potency", "setting": "[3]", "value": "inactive"},
      {"measurement": "Potency", "setting": "[4]", "value": "inactive"},
      {"measurement": "Potency", "setting": "[5]", "value": "inactive"}
    ]},
    {"molecule": "CCCOc1ccc2nc(NC(=O)OC)[nH]c2c1", "values": [
      {"measurement": "Potency", "setting": "[1]", "value": "inactive"},
      {"measurement": "Potency", "setting": "[2]", "value": "inactive"},
      {"measurement": "Potency", "setting": "[3]", "value": "inactive"},
      {"measurement": "Potency", "setting": "[4]", "value": "11.8 nM (active)"},
      {"measurement": "Potency", "setting": "[5]", "value": "1 nM (active)"}
    ]},
    {"molecule": "COC(=O)C1=C(C)NC(C)=C(C(=O)OC(C)C)C1c1cccc2nonc12", "note": "(stereo not drawn)", "values": [
      {"measurement": "Potency", "setting": "[1]", "value": "inactive"},
      {"measurement": "Potency", "setting": "[2]", "value": "inactive"},
      {"measurement": "Potency", "setting": "[4]", "value": "2960 nM (active)"},
      {"measurement": "Potency", "setting": "[6]", "value": "inactive"},
      {"measurement": "Potency", "setting": "[5]", "value": "inactive"}
    ]},
    {"molecule": "c1ccc2[nH]c(-c3cscn3)nc2c1", "values": [
      {"measurement": "Potency", "setting": "[1]", "value": "inactive"},
      {"measurement": "Potency", "setting": "[2]", "value": "inactive"},
      {"measurement": "Potency", "setting": "[4]", "value": "inactive"},
      {"measurement": "Potency", "setting": "[5]", "value": "inactive"}
    ]},
    {"molecule": "O=C(NCC1CCCCN1)c1cc(OCC(F)(F)F)ccc1OCC(F)(F)F", "note": "(stereo not drawn)", "values": [
      {"measurement": "Potency", "setting": "[1]", "value": "inactive"},
      {"measurement": "Potency", "setting": "[2]", "value": "inactive"},
      {"measurement": "Potency", "setting": "[4]", "value": "8330 nM (active)"},
      {"measurement": "Potency", "setting": "[6]", "value": "inactive"},
      {"measurement": "Potency", "setting": "[5]", "value": "3320 nM (active)"}
    ]}
  ]
}
